# Values joined by “and” are separate entries in the source; they are usually repeats but may differ in a detail not shown here. Identical values can stand only once. About 2,000 (36%) of roughly 5,500 compounds were called active. Inconclusive results (about 18%) are left out. No stated cut-off is given here; in the data, active means normalized growth mostly below about 0.91 (no sharp cut-off); inconclusive means no clear call, values can overlap the other calls; inactive means mostly above about 0.92. This is one part of the list.
# Test: chemical genetic growth profiling, strain panel (AID 1159580);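 further: tested at 20 µM; growth read once vehicle control cultures reached saturation at 30 °C; 1 = growth at the plate median or of vehicle wells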
# Conditions: S. cerevisiae deletion strains, growth OD
smiles,measurement,setting,value
CC1=CCc2c(cc3oc(C)cc(=O)c3c2O)OC1,normalized growth,"locus YAL013W, strain DEP1, stronger effect = lower value",0.886 (active)
same,normalized growth,"locus YAL021C, strain ccr4, stronger effect = lower value",0.991 (inactive)
same,normalized growth,"locus YAL026C, strain drs2, stronger effect = lower value",0.964 (inactive)
same,normalized growth,"locus YAL030W, strain snc1, stronger effect = lower value",0.972 (inactive)
same,normalized growth,"locus YBL061C, strain skt5, stronger effect = lower value",0.971 (inactive)
same,normalized growth,"locus YBR009C, strain hhf1, stronger effect = lower value",0.954 (inactive)
same,normalized growth,"locus YBR021W, strain FUR4, stronger effect = lower value",0.856 (inactive)
same,normalized growth,"locus YBR023C, strain chs3, stronger effect = lower value",0.977 (inactive)
same,normalized growth,"locus YBR171W, strain sec66, stronger effect = lower value",0.94 (inactive)
same,normalized growth,"locus YBR229C, strain ROT2, stronger effect = lower value",0.98 (inactive)
same,normalized growth,"locus YBR231C, strain swc5, stronger effect = lower value",0.966 (inactive)
same,normalized growth,"locus YBR279W, strain paf1, stronger effect = lower value",0.982 (inactive)
same,normalized growth,"locus YCL011C, strain gbp2, stronger effect = lower value",0.929 (inactive)
same,normalized growth,"locus YCL016C, strain dcc1, stronger effect = lower value",0.982 (inactive)
same,normalized growth,"locus YCL029C, strain bik1, stronger effect = lower value",0.951 (inactive)
same,normalized growth,"locus YCL061C, strain MRC1, stronger effect = lower value",0.954 (inactive)
same,normalized growth,"locus YCL069W, strain vba3, stronger effect = lower value",0.954 (inactive)
same,normalized growth,"locus YCR088W, strain abp1, stronger effect = lower value",0.961 (inactive)
same,normalized growth,"locus YDL005C, strain med2, stronger effect = lower value",1 (inactive)
same,normalized growth,"locus YDL035C, strain GPR1, stronger effect = lower value",0.863 (inactive)
same,normalized growth,"locus YDL040C, strain nat1, stronger effect = lower value",0.984 (inactive)
same,normalized growth,"locus YDL074C, strain BRE1, stronger effect = lower value",0.703 (active)
same,normalized growth,"locus YDL101C, strain DUN1, stronger effect = lower value",0.943 (inactive)
same,normalized growth,"locus YDL134C, strain PPH21, stronger effect = lower value",0.907 (inactive)
same,normalized growth,"locus YDL185W, strain tfp1, stronger effect = lower value",0.962 (inactive)
same,normalized growth,"locus YDL192W, strain arf1, stronger effect = lower value",0.901 (active)
same,normalized growth,"locus YDR001C, strain nth1, stronger effect = lower value",0.949 (inactive)
same,normalized growth,"locus YDR069C, strain doa4, stronger effect = lower value",0.988 (inactive)
same,normalized growth,"locus YDR101C, strain arx1, stronger effect = lower value",0.887 (active)
same,normalized growth,"locus YDR137W, strain rgp1, stronger effect = lower value",0.913 (inactive)
same,normalized growth,"locus YDR150W, strain NUM1, stronger effect = lower value",0.96 (inactive)
same,normalized growth,"locus YDR159W, strain sac3, stronger effect = lower value",1.02 (inactive)
same,normalized growth,"locus YDR162C, strain NBP2, stronger effect = lower value",0.738 (active)
same,normalized growth,"locus YDR195W, strain ref2",1.2 [resistant] (active)
same,normalized growth,"locus YDR297W, strain sur2, stronger effect = lower value",0.968 (inactive)
same,normalized growth,"locus YDR318W, strain mcm21, stronger effect = lower value",0.885 (active)
same,normalized growth,"locus YDR334W, strain swr1, stronger effect = lower value",0.965 (inactive)
same,normalized growth,"locus YDR335W, strain msn5, stronger effect = lower value",0.987 (inactive)
same,normalized growth,"locus YDR388W, stronger effect = lower value",0.957 (inactive)
same,normalized growth,"locus YDR392W, strain spt3, stronger effect = lower value",0.893 (inactive)
same,normalized growth,"locus YDR502C, strain sam2, stronger effect = lower value",0.86 (active)
same,normalized growth,"locus YEL003W, strain gim4, stronger effect = lower value",0.929 (inactive)
same,normalized growth,"locus YEL037C, strain rad23, stronger effect = lower value",0.96 (inactive)
same,normalized growth,"locus YEL061C, strain CIN8 (second series), stronger effect = lower value",0.966 (inactive)
same,normalized growth,"locus YEL061C, strain CIN8, stronger effect = lower value",0.952 (inactive)
same,normalized growth,"locus YER015W, strain faa2, stronger effect = lower value",0.975 (inactive)
same,normalized growth,"locus YER016W, strain bim1, stronger effect = lower value",0.985 (inactive)
same,normalized growth,"locus YER110C, stronger effect = lower value",0.933 (inactive)
same,normalized growth,"locus YER111C, strain swi4, stronger effect = lower value",0.967 (inactive)
same,normalized growth,"locus YER155C, strain BEM2 (second series), stronger effect = lower value",0.867 (inactive)
same,normalized growth,"locus YER155C, strain BEM2, stronger effect = lower value",0.96 (inactive)
same,normalized growth,"locus YER167W, strain BCK2, stronger effect = lower value",0.924 (inactive)
same,normalized growth,"locus YFR010W, strain ubp6, stronger effect = lower value",0.953 (inactive)
same,normalized growth,"locus YGL078C, strain dbp3, stronger effect = lower value",0.944 (inactive)
same,normalized growth,"locus YGL086W, strain mad1, stronger effect = lower value",0.934 (inactive)
same,normalized growth,"locus YGL167C, strain pmr1, stronger effect = lower value",0.979 (inactive)
same,normalized growth,"locus YGL173C, strain kem1, stronger effect = lower value",0.959 (inactive)
same,normalized growth,"locus YGL227W, strain vid30, stronger effect = lower value",0.964 (inactive)
same,normalized growth,"locus YGL240W, strain doc1, stronger effect = lower value",0.951 (inactive)
same,normalized growth,"locus YGL248W, strain PDE1, stronger effect = lower value",0.901 (inactive)
same,normalized growth,"locus YGL253W, strain hxk2, stronger effect = lower value",0.987 (inactive)
same,normalized growth,"locus YGR078C, strain PAC10, stronger effect = lower value",0.785 (active)
same,normalized growth,"locus YGR135W, strain pre9, stronger effect = lower value",0.802 (active)
same,normalized growth,"locus YGR229C, strain SMI1, stronger effect = lower value",0.679 (active)
same,normalized growth,"locus YGR252W, strain gcn5, stronger effect = lower value",0.741 (active)
same,normalized growth,"locus YHR013C, strain ard1, stronger effect = lower value",0.924 (inactive)
same,normalized growth,"locus YHR027C, strain rpn1, stronger effect = lower value",0.984 (inactive)
same,normalized growth,"locus YHR030C, strain SLT2, stronger effect = lower value",0.892 (active) and 0.959 (inactive)
same,normalized growth,"locus YHR079C, strain IRE1 (second series), stronger effect = lower value",0.91 (active)
same,normalized growth,"locus YHR079C, strain IRE1, stronger effect = lower value",0.96 (inactive)
same,normalized growth,"locus YHR094C, strain hxt1, stronger effect = lower value",0.972 (inactive)
same,normalized growth,"locus YHR129C, strain ARP1, stronger effect = lower value",0.925 (inactive)
same,normalized growth,"locus YHR142W, strain chs7, stronger effect = lower value",0.888 (inactive)
same,normalized growth,"locus YHR200W, strain rpn10, stronger effect = lower value",0.921 (inactive)
same,normalized growth,"locus YIL066C, strain RNR3, stronger effect = lower value",0.858 (active)
same,normalized growth,"locus YIL073C, strain SPO22, stronger effect = lower value",0.909 (inactive)
same,normalized growth,"locus YIL125W, strain kgd1, stronger effect = lower value",0.964 (inactive)
same,normalized growth,"locus YIR030C, strain dcg1, stronger effect = lower value",0.969 (inactive)
same,normalized growth,"locus YJL092W, strain hpr5, stronger effect = lower value",0.956 (inactive)
same,normalized growth,"locus YJL095W, strain BCK1 (second series), stronger effect = lower value",0.98 (inactive)
same,normalized growth,"locus YJL095W, strain BCK1, stronger effect = lower value",0.756 (active) and 0.945 (inactive)
same,normalized growth,"locus YJL115W, strain asf1, stronger effect = lower value",0.973 (inactive)
same,normalized growth,"locus YJL129C, strain trk1, stronger effect = lower value",0.912 (inactive)
same,normalized growth,"locus YJL134W, strain LCB3, stronger effect = lower value",0.978 (inactive)
same,normalized growth,"locus YJL154C, strain vps35, stronger effect = lower value",0.956 (inactive)
same,normalized growth,"locus YJL164C, strain tpk1, stronger effect = lower value",0.952 (inactive)
same,normalized growth,"locus YJL166W, strain qcr8, stronger effect = lower value",0.983 (inactive)
same,normalized growth,"locus YJL168C, strain set2, stronger effect = lower value",0.968 (inactive)
same,normalized growth,"locus YJL187C, strain SWE1 (second series), stronger effect = lower value",0.867 (active)
same,normalized growth,"locus YJR043C, strain POL32, stronger effect = lower value",0.792 (active)
same,normalized growth,"locus YJR066W, strain TOR1, stronger effect = lower value",0.915 (inactive)

# From PubChem BioAssay AID1159580 (chemical genetic matrix, 2015)
